# Assay outcomes as filed in PubChem.
# TRPM1 prom inh: inhibitors of MITF-driven TRPM1 promoter in melanoma cells | SK-MEL-5 TRPM1 promoter luciferase, 24 h | inhibition, % at 12.5 µM | hit rate 0.83% among 330,000 | AID 488899;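 active means mean inhibition across replicates of 60% or more, whatever share of single replicates reaches that level; inconclusive means some that reach 60%, reason not given; inactive means mean inhibition across replicates below 60%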
# Peg3 promoter: inhibitors of Peg3 promoter | HeLa PEG-Prom luciferase reporter, luminescence, overnight | inhibition, % at 20 µM | hit rate 1.7% among 360,000;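 active means inhibition of at least 50% at 20 µM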
# LMP1 NFkB inh: Epstein-Barr LMP1 NF-kappaB reporter inhibition; hit rate 0.69% among 350,000; inhibition, % at 12.5 µM; LMP1-induced NF-kappaB luciferase reporter cells, luminescence; AID 504558; in the data active means inhibition above about 41%; inconclusive means no clear call, values can overlap the other calls
# Shn3 inh set2: inhibitors of Schnurri-3 3'UTR reporter in osteoblasts; Clone20 osteoblast Shn3 3'UTR firefly luciferase, 24 h; inhibition, % at 12.5 µM; hit rate 0.52% among 360,000; AID 588674;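 active means mean inhibition of at least 75% with every replicate also reaching 75%; inconclusive means mean inhibition at least 75% but some replicate below; inactive means mean inhibition below 75%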
# CF NFkB block: blocks PAF-induced NF-kB reporter in cystic fibrosis cells. KKLEB NF-kB-GFP reporter, GFP fluorescence overnight. inhibition, % at 5 µM. hit rate 0.86% among 360,000;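 active means at least 50% inhibition at 5 µM, scaled per plate between neutral and stimulator controls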;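 further: PAF is a Pseudomonas aeruginosa culture filtrate used as stimulus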
# KKLEB cytotox: CF airway cell cytotoxicity counter-screen | KKLEB CF airway cells viability, ATPlite luminescence, overnight; active compounds read low; cells stimulated with P. aeruginosa culture filtrate | activity change (cytotoxicity), % at 5 µM | hit rate 0.36% among 360,000 | AID 602141;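 active means corrected activity change at or below -50% at 5 µM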
# Numbers stand for hits; . = inactive; ? = inconclusive; / = no result shown. A selection: hits, their analogues and other compounds. The true share with any hit is near 2.9%.
SMILES,TRPM1 prom inh,Peg3 promoter,LMP1 NFkB inh,Shn3 inh set2,CF NFkB block,KKLEB cytotox
OC(COc1ccc(CNCCc2ccc(C(F)(F)F)cc2)cc1)CN1CCCCC1 (stereo not drawn),94,104,.,.,.,.
COc1cc(OC)c2c(-c3ccccc3)cc(=O)oc2c1C(CCN1CCN(c2ccccc2)CC1)c1ccc(N(C)C)cc1 (stereo not drawn),.,.,.,.,.,.
COc1ccc(NS(=O)(=O)c2ccc(C)c(C(=O)NCc3ccccc3CN3CCCC3)c2)cc1,/,.,.,.,.,.
Cc1c(N=C2C=CC(=O)c3ccccc32)c(=O)n(-c2ccccc2)n1C,71,.,.,.,.,.
COc1cccc(N2[C@@H](CC(C)=O)c3ccc(/C=C/C(C)=O)cc3S2(=O)=O)c1,.,100,.,.,.,.
COc1cc2ccnc(C=O)c2cc1OC,/,.,.,.,86,.
CCn1c(=NC(=O)CS(=O)(=O)c2ccccc2)sc2cccc(OC)c21,.,.,.,87,.,.
Cn1c2ccccc2c2cc(/C=N/NC(=O)c3ccc(O)cc3O)ccc21,.,.,.,.,.,.
CNc1cc(-c2ccc(OC)c(OC)c2)ncn1,/,.,/,.,.,.
COc1ccccc1C(c1nnnn1CCc1ccccc1)N1CCN(c2ccccc2)CC1 (stereo not drawn),.,.,.,.,.,.
Cc1ccc(N2CCCCn3c2nc2c3c(=O)n(CC(=O)O)c(=O)n2C)cc1,.,.,56,.,.,.
COc1cc(N(C)C)ccc1C=c1c2ccccc2n2c1cc(-c1ccccc1)[n+]2C,110,100,.,95,.,.
Cc1cccc2sc(NNC(=O)c3ccc(S(=O)(=O)N4CCCC(C)C4)cc3)nc12 (stereo not drawn),.,68,.,.,.,.
COc1ccc(C(=O)/C=C2/C(=O)Nc3ccccc32)cc1,.,.,.,.,.,.
O=C(N/N=C/c1ccccn1)c1cc(-c2ccc(Cl)cc2)nc2ccccc12,81.2,.,.,.,.,.
CCOC(=O)C1=C(Cc2ccc(Cl)cc2)C(=O)c2ccccc2C1=O,.,50.3,.,.,.,.
CC(C)C(=O)N1CCC1(C)C(=O)Nc1nc2ccccc2[nH]1 (stereo not drawn),/,.,/,.,.,.
CCN1CCN(Cc2ccc(NC(=O)c3ccc(C)c(NC(=O)C4=NN(c5ccccc5)C(=O)C4)c3)cc2C(F)(F)F)CC1,.,.,.,.,.,.
CC(=O)N(C(C)=O)c1ccc(Oc2ccc(Oc3ccc(N(C(C)=O)C(C)=O)cc3)cc2)cc1,/,.,.,.,.,.
O=C(O)CCN1C(=O)/C(=C/c2cn(-c3ccccc3)nc2-c2cccs2)SC1=S,.,.,.,.,.,.
CCOC(=O)c1ccc(NC(=O)c2ccc(C)c(S(=O)(=O)N3CCOCC3)c2)cc1,69,93,.,.,.,.
Cc1ccc(S(=O)(=O)Nc2ccc3c(c2)C(=O)N([C@@H](C)CO)C[C@@H](C)[C@@H](CN(C)CC2CC2)OCCCC[C@@H](C)O3)cc1,/,.,.,.,.,.
COc1ccc(C(=O)Cn2nc(CNc3ccc(Br)cc3)[n+]3c2CCCCC3)cc1,.,.,.,.,.,.
Cc1ccc(NC(=O)CSc2ncccn2)cc1S(=O)(=O)N1CCOCC1,.,.,.,.,.,.
CCn1c(=O)c2cc(C(=O)Nc3ccc(OC)cc3OC)sc2c2ccccc21,.,.,.,.,.,.
SMILES,TRPM1 prom inh,Peg3 promoter,LMP1 NFkB inh,Shn3 inh set2,CF NFkB block,KKLEB cytotox
O=C(/C=C/Nc1cccc(C(F)(F)F)c1)C(F)(F)F,.,.,65,.,.,.
O=S(=O)(c1ccc(Cl)cc1)c1snnc1-c1ccccc1,82.6,93.4,.,.,.,.
Cc1ccc(N(NC(=O)C(O)(c2ccccc2)c2ccccc2)C(=O)CCl)cc1,.,103,.,.,58,-66
COc1ccc(Cc2nc3ccc(C(=O)N(C)Cc4nccn4C)cc3o2)cc1,/,.,.,.,.,.
CCN(CC)S(=O)(=O)c1cc([N+](=O)[O-])ccc1NNC(=O)Nc1ccc(Cl)c(Cl)c1,.,.,46,/,.,.
COc1cc2c3nnc(-c4ccccc4)c-3cn(Cc3ccc(F)cc3)c2cc1OC,.,.,.,.,.,.
COCCN1C[C@@H](CO)O[C@@H](n2cnc3c(NC4CCC4)ncnc32)C1,/,.,/,.,.,.
CC(=O)Oc1cc2c3c(c1)/C(=C1/SC(=S)NC1=O)C(=O)N3C(C)(C)C=C2C,.,.,.,.,52,.
COCCOC(=O)c1c(C)oc2ccc(O)c(CN3CCC(C)CC3)c12 (tested in a mixture with another compound),.,.,.,93,.,.
CCn1nc(C)cc1-c1nnc(SCC(=O)Nc2ccccc2)n1CCCOC,.,.,.,.,.,.
Cc1nc2ccccc2n1Cc1ccc(Cl)cc1,.,.,.,88,.,.
CCN(CC)C(=O)c1oc2ccc(S(=O)(=O)N3CC(C)CC(C)C3)cc2c1C (stereo not drawn),.,.,.,90.6,.,.
Cc1nn(-c2ccccc2)c(C)c1/C=N/NC(=O)c1cc(-c2cccc3ccccc23)n[nH]1,.,.,.,.,.,.
O=S(=O)(c1cccs1)N1CCCCC1,/,.,.,.,.,.
COc1ccccc1NC(=O)N(C)C[C@@H]1OCc2cnnn2CCCC(=O)N([C@@H](C)CO)C[C@@H]1C,/,.,.,.,.,.
O=[N+]([O-])c1ccc(/C=N/n2cnc3ccccc32)s1,85.6,.,.,89.7,.,.
CCn1c(/C=C/N(C)c2ccccc2)[n+](CC)c2ccc(Cl)cc21,65.5,.,.,.,.,.
CC(C)CC(NC(=O)OCc1ccccc1)C(=O)NC(Cc1ccccc1)C(=O)CCl (stereo not drawn),114,93,.,.,.,.
Oc1ccc(N=Nc2cccc(Cl)c2)cc1C=Nc1ccc(N2CCOCC2)cc1,.,.,.,.,68.2,.
Cc1nc2ccc(N)cc2c(=O)n1Cc1ccc(Cl)cc1,.,.,.,.,.,.
COc1ccc(NC(=O)COC(=O)Cc2c[nH]c3ccccc23)cc1OC,.,.,70,.,.,.
COc1ccc(C(=O)N2CCC(C)(C(=O)O)C2)c(OC)c1 (stereo not drawn),/,.,/,.,.,.
Cc1cc(C)cc(OCc2nc3ncc(Br)cc3[nH]2)c1,.,.,.,.,.,-50.5
Cc1cc(C(=O)CN2C(=O)C3CC=CCC3C2=O)c(C)n1-c1ccccc1 (stereo not drawn),.,.,.,.,.,.
Cc1cc(N2CCN(C(=O)Nc3ccc(F)cc3F)CC2)c2ccccc2n1,.,.,.,.,.,.
Cc1cc(F)ccc1S(=O)(=O)Nc1ccccc1C(=O)Nc1ccccc1-c1nc2ccccc2[nH]1,?,96,.,91,74,-59
